Assay results as given in the supplement of paper PMC10849652.
About 8,800 targets were measured; listed, in parts, are those with a hit and a random draw of the rest. About 0.5% of all pairs of compound and target were hits.

How the values were obtained:
Test in all cases: log2 fold change, soluble protein after heating vs DMSO (PISA); higher = thermal stabilisation; K562 lysate, 10 uM; active = over 0.2 and 3.5 SD of the protein, either way, in both replicates (recomputed)
[1] = compound: C1=CC=C(C=C1)[C@H](COC2=CC3=C(C=C2)NC(=O)N3)NC(=O)C4=CC=CN(C4=O)CC5=CC(=C(C=C5)F)F
Method in brief: (§1)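 Following dounce homogenisation of K562 pellets in PBS pH 7.4 with 1 mM MgCl2, crude extract at 1 mg/mL protein was incubated for 30 min with 10 μM compound. Aliquots were then heated for 3 min over 48°C-58°C and pooled, NP-40 was added to 0.5% at 4°C, and soluble protein was recovered as the supernatant at 21,000xg for 90 min. Channel-sum-equalised TMTpro 16plex LC-MS/MS quantified this protein. Each value, from duplicates, is a log-two fold change in thermal stability relative to solvent controls.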

[2] = compound: CC1=C(SC2=C1C(=N[C@H](C3=NN=C(N32)C)CC(=O)N)C4=CC=C(C=C4)Cl)C
Method in brief: as §1

[3] = compound: CC1=C2C(=CC=C1)N=C(N(C2=O)C3=CC=CC=C3C)CN4C=NC5=C(N=CN=C54)N
Method in brief: as §1

[4] = compound: Cc1sc2c(c1C)C(c1ccc(Cl)cc1)=N[C@@H](CC(=O)OC(C)(C)C)c1nnc(C)n1-2
Method in brief: as §1

[5] = compound: c1ccc([C@@H]2C[C@H]2NC2CCNCC2)cc1
Method in brief: as §1

Measured: log2 fold change

CDCA8 (UniProt Q53HL2)
UniProt Q53HL2, sequence (Q53HL2 whole entry, looked up): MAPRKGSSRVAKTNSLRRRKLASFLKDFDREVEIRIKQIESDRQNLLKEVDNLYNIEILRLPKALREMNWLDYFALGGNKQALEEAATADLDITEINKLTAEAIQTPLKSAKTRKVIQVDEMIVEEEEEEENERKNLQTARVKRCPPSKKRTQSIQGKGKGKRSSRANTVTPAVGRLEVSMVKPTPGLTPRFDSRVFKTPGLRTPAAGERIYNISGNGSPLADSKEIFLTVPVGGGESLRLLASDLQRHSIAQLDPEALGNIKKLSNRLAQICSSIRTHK
inactive: [1] 0.038 | [2] 0.037 | [3] -0.213 | [4] -0.048 | [5] 0.104

CDK16 isoform 2 (UniProt Q00536)
UniProt Q00536, sequence (Q00536 whole entry, looked up): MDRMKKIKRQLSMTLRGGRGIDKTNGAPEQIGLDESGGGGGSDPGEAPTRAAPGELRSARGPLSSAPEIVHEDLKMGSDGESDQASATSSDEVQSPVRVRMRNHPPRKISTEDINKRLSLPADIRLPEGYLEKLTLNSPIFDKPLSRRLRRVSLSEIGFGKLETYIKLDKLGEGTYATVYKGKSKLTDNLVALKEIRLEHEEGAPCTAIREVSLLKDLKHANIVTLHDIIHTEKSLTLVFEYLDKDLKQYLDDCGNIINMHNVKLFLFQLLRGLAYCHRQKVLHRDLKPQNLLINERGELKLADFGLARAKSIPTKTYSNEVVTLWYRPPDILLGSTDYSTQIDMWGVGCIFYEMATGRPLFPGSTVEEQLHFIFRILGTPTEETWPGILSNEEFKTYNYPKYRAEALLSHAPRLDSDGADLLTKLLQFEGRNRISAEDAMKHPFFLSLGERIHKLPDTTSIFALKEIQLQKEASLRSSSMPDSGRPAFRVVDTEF
inactive: [1] -0.02 | [2] -0.059 | [3] -0.11 | [4] -0.011 | [5] -0.049

BUD23 isoform 3 (UniProt O43709)
UniProt O43709, sequence (O43709 whole entry, looked up): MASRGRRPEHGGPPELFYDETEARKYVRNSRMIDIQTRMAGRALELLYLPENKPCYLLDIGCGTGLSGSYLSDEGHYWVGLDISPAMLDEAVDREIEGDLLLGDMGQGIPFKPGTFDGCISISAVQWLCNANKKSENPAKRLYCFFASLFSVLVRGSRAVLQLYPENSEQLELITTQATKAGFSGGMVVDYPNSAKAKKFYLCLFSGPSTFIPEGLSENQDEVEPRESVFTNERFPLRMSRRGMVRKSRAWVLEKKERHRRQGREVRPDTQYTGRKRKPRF
inactive: [1] 0.076 | [2] 0.03 | [3] 0.021 | [4] 0 | [5] -0.154

C19orf54 (UniProt Q5BKX5)
UniProt Q5BKX5, sequence (Q5BKX5 whole entry, looked up): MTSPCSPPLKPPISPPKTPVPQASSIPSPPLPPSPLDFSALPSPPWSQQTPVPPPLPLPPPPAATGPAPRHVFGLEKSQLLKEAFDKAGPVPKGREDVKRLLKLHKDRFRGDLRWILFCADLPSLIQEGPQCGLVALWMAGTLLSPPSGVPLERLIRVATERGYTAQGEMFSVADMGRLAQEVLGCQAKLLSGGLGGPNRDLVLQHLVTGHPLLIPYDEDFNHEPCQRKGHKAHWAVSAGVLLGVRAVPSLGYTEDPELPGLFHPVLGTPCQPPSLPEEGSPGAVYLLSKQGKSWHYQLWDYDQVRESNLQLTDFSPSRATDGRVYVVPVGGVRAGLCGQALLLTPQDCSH
inactive: [1] 0.04 | [2] 0.102 | [3] -0.007 | [4] 0.033 | [5] 0.043

CDKN1B (UniProt P46527)
UniProt P46527, sequence (P46527 whole entry, looked up): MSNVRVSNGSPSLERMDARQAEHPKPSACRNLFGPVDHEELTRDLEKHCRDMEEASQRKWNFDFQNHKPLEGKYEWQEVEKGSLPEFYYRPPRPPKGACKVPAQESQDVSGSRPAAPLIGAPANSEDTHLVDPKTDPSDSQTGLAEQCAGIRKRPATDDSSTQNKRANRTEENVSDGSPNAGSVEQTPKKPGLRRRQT
inactive: [1] 0.059 | [2] -0.038 | [3] 0.146 | [4] 0.101 | [5] 0.02

ATP13A1 (UniProt Q9HD20)
UniProt Q9HD20, sequence (Q9HD20 whole entry, looked up): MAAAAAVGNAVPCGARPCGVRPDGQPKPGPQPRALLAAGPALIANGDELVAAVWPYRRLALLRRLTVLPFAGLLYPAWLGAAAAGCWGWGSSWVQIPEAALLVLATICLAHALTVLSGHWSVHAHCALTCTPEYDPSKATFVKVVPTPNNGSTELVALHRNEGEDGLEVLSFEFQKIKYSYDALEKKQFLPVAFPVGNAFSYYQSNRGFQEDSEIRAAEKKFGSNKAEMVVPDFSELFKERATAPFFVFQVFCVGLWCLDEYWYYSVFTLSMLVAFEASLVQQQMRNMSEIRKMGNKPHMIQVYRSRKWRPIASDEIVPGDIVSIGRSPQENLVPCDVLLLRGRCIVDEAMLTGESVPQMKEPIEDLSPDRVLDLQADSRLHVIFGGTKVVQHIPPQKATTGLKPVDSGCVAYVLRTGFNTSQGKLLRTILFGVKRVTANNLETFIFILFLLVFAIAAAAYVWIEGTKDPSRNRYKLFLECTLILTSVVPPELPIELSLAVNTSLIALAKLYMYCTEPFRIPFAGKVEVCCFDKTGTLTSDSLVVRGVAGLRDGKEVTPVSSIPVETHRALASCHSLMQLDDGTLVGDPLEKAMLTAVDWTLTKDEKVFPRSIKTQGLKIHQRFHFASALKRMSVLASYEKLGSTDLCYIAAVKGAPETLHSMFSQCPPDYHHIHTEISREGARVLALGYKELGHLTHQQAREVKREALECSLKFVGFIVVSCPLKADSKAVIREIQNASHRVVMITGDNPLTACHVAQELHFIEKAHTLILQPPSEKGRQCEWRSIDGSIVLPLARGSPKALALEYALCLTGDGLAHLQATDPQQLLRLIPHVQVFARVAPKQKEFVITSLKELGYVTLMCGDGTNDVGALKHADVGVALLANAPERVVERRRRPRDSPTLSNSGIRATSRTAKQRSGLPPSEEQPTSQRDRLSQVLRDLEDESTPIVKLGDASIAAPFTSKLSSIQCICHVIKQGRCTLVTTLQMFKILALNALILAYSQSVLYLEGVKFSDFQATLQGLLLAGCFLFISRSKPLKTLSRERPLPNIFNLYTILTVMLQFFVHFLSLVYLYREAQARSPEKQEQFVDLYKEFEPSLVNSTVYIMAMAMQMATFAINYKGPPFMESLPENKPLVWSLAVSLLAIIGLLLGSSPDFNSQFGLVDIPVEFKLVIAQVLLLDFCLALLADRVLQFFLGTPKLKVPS
inactive: [1] 0.006 | [2] -0.001 | [3] 0.079 | [4] 0.064 | [5] 0.03

ATRIP (UniProt Q8WXE1)
UniProt Q8WXE1, sequence (Q8WXE1 whole entry, looked up): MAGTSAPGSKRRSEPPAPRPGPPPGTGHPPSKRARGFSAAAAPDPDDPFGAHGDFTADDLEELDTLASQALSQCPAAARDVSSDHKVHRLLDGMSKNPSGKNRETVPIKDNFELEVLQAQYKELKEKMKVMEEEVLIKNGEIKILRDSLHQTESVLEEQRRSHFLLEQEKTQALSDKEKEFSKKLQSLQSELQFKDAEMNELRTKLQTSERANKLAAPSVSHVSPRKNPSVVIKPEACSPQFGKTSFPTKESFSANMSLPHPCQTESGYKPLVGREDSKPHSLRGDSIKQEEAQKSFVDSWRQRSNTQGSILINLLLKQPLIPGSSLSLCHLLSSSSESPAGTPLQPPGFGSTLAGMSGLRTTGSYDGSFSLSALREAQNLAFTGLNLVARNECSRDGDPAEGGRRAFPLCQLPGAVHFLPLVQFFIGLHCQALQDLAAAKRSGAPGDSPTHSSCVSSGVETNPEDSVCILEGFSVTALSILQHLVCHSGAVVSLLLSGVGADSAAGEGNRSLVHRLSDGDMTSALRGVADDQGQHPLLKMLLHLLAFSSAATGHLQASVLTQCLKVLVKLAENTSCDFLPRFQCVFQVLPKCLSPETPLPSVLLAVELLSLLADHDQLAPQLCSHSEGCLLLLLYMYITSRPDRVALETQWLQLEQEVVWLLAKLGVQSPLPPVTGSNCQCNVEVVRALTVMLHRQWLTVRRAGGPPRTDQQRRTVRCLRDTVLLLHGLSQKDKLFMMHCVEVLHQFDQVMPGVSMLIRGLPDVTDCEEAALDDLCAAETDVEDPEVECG
inactive: [1] -0.042 | [2] -0.02 | [3] -0.056 | [4] -0.032 | [5] 0.093

CBX1 (UniProt P83916)
UniProt P83916, sequence (P83916 whole entry, looked up): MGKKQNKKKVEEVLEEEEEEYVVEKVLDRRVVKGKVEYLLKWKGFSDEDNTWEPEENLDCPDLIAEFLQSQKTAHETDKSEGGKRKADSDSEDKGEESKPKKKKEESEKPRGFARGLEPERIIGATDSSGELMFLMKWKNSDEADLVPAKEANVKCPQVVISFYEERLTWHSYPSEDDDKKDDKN
inactive: [1] 0.031 | [2] -0.03 | [3] 0.032 | [4] 0.009 | [5] 0.13

CCDC85B (UniProt Q15834)
UniProt Q15834, sequence (Q15834 whole entry, looked up): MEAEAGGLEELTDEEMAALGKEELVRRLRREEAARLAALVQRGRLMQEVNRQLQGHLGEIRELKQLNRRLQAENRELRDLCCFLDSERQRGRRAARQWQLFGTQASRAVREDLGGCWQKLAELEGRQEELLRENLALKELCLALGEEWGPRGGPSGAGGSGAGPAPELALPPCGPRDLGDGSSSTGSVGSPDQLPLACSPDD
inactive: [1] -0.033 | [2] -0.132 | [3] 0.08 | [4] -0.04 | [5] -0.034

ATP11A (UniProt P98196)
inactive: [1] 0.04 | [2] -0.014 | [3] -0.004 | [4] 0.005 | [5] -0.026

ATP5PF isoform 2 (UniProt P18859)
UniProt P18859, sequence (P18859 whole entry, looked up): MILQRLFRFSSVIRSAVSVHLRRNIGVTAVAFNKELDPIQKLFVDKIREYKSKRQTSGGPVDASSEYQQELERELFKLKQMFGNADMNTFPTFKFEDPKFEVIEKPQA
inactive: [1] 0.085 | [2] -0.086 | [3] -0.05 | [4] 0.075 | [5] 0.228

ATR (UniProt Q13535)
inactive: [1] -0.061 | [2] -0.036 | [3] -0.04 | [4] 0.003 | [5] -0.095
